# KCNH2 3.1 inh: qHTS for Inhibitors of KCHN2 3.1: Mutant qHTS | AID 720553, 2013 | U2OS KCNH2 3.1, thallium flux FluxOr; hits give low values | activity change, % (tested at about 1.8 µM) | 340,000 compounds, 0.95% hits;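 active = maximum activity change below -70%; inconclusive = maximum activity change from -70% to -50%; inactive = maximum activity change above -50%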;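 also: thallium influx rate constant from kinetic fluorescence after stimulation buffer; % is scaled to controls: 0 for no effect and ±100 for the full control effect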
#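 Virally transduced U2OS (3.1 isoform, 4 h infection in dark at RT) → overnight 37 C → FluxOr + Red40 in HBSS/HEPES, 45 min → stimulation buffer, 2 min kinetic read → rate constant vs DMSO controls.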
# MCF10A rerep: A quantitative high throughput screen for small molecules that induce DNA re-replication in MCF 10a normal breast cells; 350,000 compounds, 2.9% hits; Potency, µM (top dose mostly 46.1 µM), inactives show at the highest dose activity, positive = re-replication, actives largely listed as activators; AID 624296, 2012; MCF 10A DNA re-replication, Hoechst nuclear intensity, 48 h; also: potency is read from the fitted curve at half-maximal effect; % of control where 0% means no effect; nearly all actives have a fitted effect of over 50% in size
# KB-V1 cytotox: qHTS assay for MDR1-selective chemotherapeutics: Primary screen using the drug-selected MDR subline cells KB-V1; 400,000 compounds, 3.4% hits; Potency, µM (series often up to 46.1 µM), hits mostly cytotoxic; KB-V1 MDR cells viability, CellTiter-Glo, 72 h; also: potency is read from the fitted curve at half-maximal effect; % is scaled to controls: 0 for no effect and ±100 for the full control effect; nearly all actives have a fitted effect of over 60% in size
#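 Potencies derive from concentration-effect curves fitted to normalized luminescence (CellTiter-Glo) of KB-V1 cells treated for 72 h at 37 degrees C in phenol-red-free DMEM containing 10% FBS.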
# KB-3-1 tox: qHTS assay for MDR1-selective chemotherapeutics: Primary screen using the parental adenocarcinoma cell KB-3-1; KB-3-1 viability, CellTiter-Glo ATP luminescence, 72 h; Potency, µM (top dose mostly 46.1 µM), usual class: cytotoxic; 400,000 compounds, 1.4% hits; AID 1347075, 2019; also: potency is read from the fitted curve at half-maximal effect; % is scaled to controls: 0 for no effect and ±100 for the full control effect; nearly all actives have a fitted effect of over 60% in size
#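 Parental KB-3-1 adenocarcinoma cells in phenol-red-free DMEM with 10% FBS were pin-treated with compounds at several concentrations, incubated 72 h at 37 °C, and viability read by CellTiter-Glo luminescence; concentration-effect curves were fitted after normalization.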
# hERG WT inh: qHTS for Inhibitors of KCHN2 3.1: Wildtype qHTS; U2OS, BacMam KCNH2, thallium flux FluxOr; hits give low values; Voltage-gated inwardly rectifying potassium channel KCNH2 (Homo sapiens), Q12809; 340,000 compounds, 0.37% hits; AID 720551, 2013; activity change, % at 1.84 µM;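 active = maximum activity change below -70%; inconclusive = maximum activity change between -70% and -50%; inactive = maximum activity change above -50%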; also: % is scaled to controls: 0 for no effect and ±100 for the full control effect
# Target sequence (Q12809 whole entry, looked up): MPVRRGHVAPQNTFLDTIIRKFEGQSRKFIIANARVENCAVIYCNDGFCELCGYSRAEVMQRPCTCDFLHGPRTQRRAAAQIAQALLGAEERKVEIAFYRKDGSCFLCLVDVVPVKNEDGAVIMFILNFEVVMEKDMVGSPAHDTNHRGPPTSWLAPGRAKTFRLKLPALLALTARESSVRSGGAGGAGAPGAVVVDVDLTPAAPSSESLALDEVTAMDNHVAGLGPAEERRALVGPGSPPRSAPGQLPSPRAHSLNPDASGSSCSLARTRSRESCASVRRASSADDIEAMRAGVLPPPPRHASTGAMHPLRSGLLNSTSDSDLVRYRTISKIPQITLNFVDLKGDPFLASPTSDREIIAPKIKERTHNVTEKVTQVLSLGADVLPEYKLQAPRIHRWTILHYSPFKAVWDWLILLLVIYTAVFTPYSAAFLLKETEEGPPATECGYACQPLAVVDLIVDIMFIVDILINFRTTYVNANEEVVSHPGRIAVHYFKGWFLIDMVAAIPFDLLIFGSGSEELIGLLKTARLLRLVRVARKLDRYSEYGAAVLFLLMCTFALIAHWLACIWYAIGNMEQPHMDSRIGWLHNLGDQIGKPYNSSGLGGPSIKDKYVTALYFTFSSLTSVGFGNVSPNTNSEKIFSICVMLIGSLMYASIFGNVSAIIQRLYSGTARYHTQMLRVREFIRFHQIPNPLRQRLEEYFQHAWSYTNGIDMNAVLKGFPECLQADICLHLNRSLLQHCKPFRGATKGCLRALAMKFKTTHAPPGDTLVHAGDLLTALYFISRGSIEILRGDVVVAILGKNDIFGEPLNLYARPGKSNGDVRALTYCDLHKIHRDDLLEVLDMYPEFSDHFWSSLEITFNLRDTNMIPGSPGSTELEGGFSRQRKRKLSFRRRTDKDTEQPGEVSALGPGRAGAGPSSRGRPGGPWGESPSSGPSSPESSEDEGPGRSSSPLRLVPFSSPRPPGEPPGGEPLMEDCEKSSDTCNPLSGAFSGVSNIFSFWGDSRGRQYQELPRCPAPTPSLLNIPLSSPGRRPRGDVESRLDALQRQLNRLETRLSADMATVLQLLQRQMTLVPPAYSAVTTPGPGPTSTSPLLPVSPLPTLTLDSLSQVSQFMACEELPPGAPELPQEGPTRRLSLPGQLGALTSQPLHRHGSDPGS
#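 U2OS cells were transduced with wild-type KCNH2 virus (2.03 x 10^8 / mL) for 4 h at room temperature, then cultured overnight at 37 C. Thallium flux was read with FluxOr dye. Rate constants were normalized to DMSO controls.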
# SW480 rereplic: A quantitative high throughput screen for small molecules that induce DNA re-replication in SW480 colon adenocarcinoma cells; SW480 DNA re-replication, Hoechst DNA content imaging, 48 h; Potency, µM (titrated, usually from 46.1 µM), for inactives: at the highest dose re-replication activation, hits mostly activators; 340,000 compounds, 1.8% hits; also: potency is read from the fitted curve at half-maximal effect; % of control where 0% means no effect; nearly all actives have a fitted effect of over 55% in size
#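 Hoechst fluorescence of nuclei (405 nm excitation, 500-530 nm emission) measured by plate-scanning imager after 48 hr compound exposure at 37 C; re-replication scored as increased number of nuclei with elevated intensity.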
# Starred values were filed as active, the others as inactive; i = inactive; ? = inconclusive; / = not tested or not shown; [ ] = remark or other dose. This is a sample that favours compounds with a hit; in the whole collection about 7.6% have one here. Unless noted, calls follow the shape of the dose curve; as a rule, active = well fitted curve in the direction sought with a large enough effect; inconclusive = small, poorly fitted or top-dose-only effect, or another doubt; inactive = no such curve, though single readings can be large; an effect the other way counts as inactive or inconclusive.
SMILES,KCNH2 3.1 inh,MCF10A rerep,KB-V1 cytotox,KB-3-1 tox,hERG WT inh,SW480 rereplic
CC(C)(C)n1nnnc1C(c1ccc(F)cc1)N(Cc1ccc(F)cc1)Cc1ccco1 (stereo not given),-15.4,?,?,?,-1.1,22.2%
Cc1ccc2nc(NC(=O)C3CCN(c4ncnc5sc(C)c(C)c45)CC3)sc2c1,-14.7,23.1µM*,/,/,6.2,23.4%
COC(=O)c1ccc(Cl)cc1NC(=O)N1CC(C)Oc2ccccc21 (stereo not given),/,/,i,i,/,/
COc1ccc(CCNC(=O)C(=O)N2CCCC2)cc1OC,12.4,0.6%,i,i,-6.8,-6.4%
COc1ccc(-c2csc(NC(=O)c3c(C)noc3C)n2)cc1F,-12.7,16.5%,i,i,-7.7,-10.0%
CSc1ccccc1NC(=O)CSCc1nc2sc(C)c(C)c2c(=O)[nH]1,8.9,2.31µM*,i,i,2.1,-25.6%
COC(=O)c1ccccc1NC(=O)N1CCN(S(=O)(=O)c2ccc(Cl)cc2)CC1,-1.2,?,?,i,-5.2,9.2µM*
Cc1ccc(NS(=O)(=O)c2cc(C(=O)NCCSc3ccc(C)cc3)ccc2C)cc1,-19.7,25.5%,16.4µM*,i,-6.0,15.7%
Cc1cccc(Cl)c1NC(=O)N1CCCN(c2nc3ccc(Cl)cc3s2)CC1,22.6,11.3%,?,?,-24.1,0.8%
O=C(CNC(=S)NC(=O)c1ccc(Br)o1)c1ccccc1,8.9,6.51µM*,i,i,-0.3,20.6µM*
CCN1CCN(C(c2ccc(OC)cc2)C(O)C(=O)c2c[nH]c3ccccc23)CC1 (stereo not given),-99.0*,7.9%,i,i,-104.1*,0.1%
Cc1ccc(-c2nc(CSCC(=O)Nc3cc(C)on3)c(C)o2)cc1,-0.7,0.7%,23.1µM*,i,-7.4,-12.9%
CN(c1ccccc1)S(=O)(=O)c1cccc(NC(=O)CC(C)(C)C)c1,3.0,-0.8%,2.59µM*,i,-4.5,1.0%
Cc1ccc(OCCn2c(C3CC(=O)N(Cc4ccccc4)C3)nc3ccccc32)cc1 (stereo not given),9.1,11.6µM*,i,?,-24.4,0.7%
Cc1ccc(-c2nnc(Cc3ccc(Cl)cc3)o2)cc1,-12.2,-1.3%,i,i,-0.8,1.4%
CC1(Oc2cnc(Cl)c3ccccc23)CCN(Cc2ccc(OC(F)(F)F)cc2)C1 (stereo not given),/,/,i,i,/,/
COCCCNC(=O)C(C#N)c1nc2ccccc2nc1N1CCCC1 (stereo not given),22.2,4.4%,i,i,-1.8,-1.4%[9.22 µM]
CCOC(=O)C1=C(CC)Nc2ccccc2N=C1NC(=O)c1ccc(OC)c(S(=O)(=O)N2CCCCC2C)c1 (stereo not given),-9.8,3.66µM*,?,i,-2.9,8.0%
O=C(O)CN1C(=O)/C(=C/C=C/c2ccccc2)SC1=S,10.7,6.9%,i,i,/,-14.6%
O=C(N/N=C/c1cc(Cl)cc(Cl)c1O)c1ccncc1,1.7,?,?,?,-3.5,?
CO/N=C/C(NC(=O)c1ccc(C(F)(F)F)cc1)C(=O)OC (stereo not given),-13.3,-0.2%,i,i,9.3,-7.5%
COc1ccc(-c2cc(C(=O)Nc3c(C)nn(Cc4ccccc4Cl)c3C)no2)cc1,-10.2,10.3µM*,i,i,-21.8,7.7%
Cc1cccc(-n2ncc3c(N4CCC(C)CC4)ncnc32)c1,2.8,-6.3%,i,i,-6.9,-8.4%
CCCNS(=O)(=O)c1ccc(CCC(=O)Nc2ccc3c(c2)OCCO3)cc1,-10.3,-23.5%,i,i,0.0,0.7%
CCCCCc1c(-c2ccc(Br)cc2)ncn1CCc1ccccc1OC,/,/,16.4µM*,?,/,/
SMILES,KCNH2 3.1 inh,MCF10A rerep,KB-V1 cytotox,KB-3-1 tox,hERG WT inh,SW480 rereplic
C(=Cc1cnc2ccccc2n1)c1ccc2c(c1)OCO2,3.7,/,14.6µM*,i,3.3,/
Cc1ccc(S(=O)(=O)/N=C2\SC(CC(=O)Nc3ccc(F)cc3)C(=O)N2c2ccccc2)cc1 (stereo not given),-5.0,-2.1%,?,i,-2.8,-6.4%
CN(Cc1c(C(=O)N/N=C/c2cc(F)ccc2F)nnn1-c1nonc1N)C1CCCCC1,-3.1,-50.5%,i,i,-24.0,6.5%
OCC1(CCc2ccccc2)CCN(Cc2ccc(OC(F)F)cc2)CC1,/,16.8%,i,i,-182.9*,0.1%
COc1ccc(NC(=S)N(CCC(C)C)C2CCN(C(C)C)CC2)cc1Cl,-1.9,?,i,i,-8.4,20.6µM*
CCN(CC)S(=O)(=O)c1cc(C(=O)Nc2ccc(Cl)cn2)ccc1C,-9.2,9.7%,9.2µM*,i,-7.4,-3.9%
COCC(=O)N1CCC(Oc2ccc(C(=O)NC3CCOC(C)(C)C3)cc2)CC1 (stereo not given),6.9,1.8%,i,i,-5.2,0.2%
FC(F)(F)c1cccc(CN2CCC(c3cc(-c4cccs4)n[nH]3)CC2)c1,-39.4,13µM*,?,?,8.5,?
CCn1nc(NC(=O)c2ccncc2)c2cc3cc(C)ccc3nc21,1.8,8.2µM*,i,i,1.4,?
C=CCNC(=O)CN(c1cc(Cl)ccc1OC)S(=O)(=O)c1ccc(C)c([N+](=O)[O-])c1,-6.5,-10.9%,i,i,9.9,-48.8%
O=C1NC2(CCC3(CC2)OCCO3)NN1c1ccc(Cl)cc1,1.2,?,i,?,3.1,?
COc1cccc(CNC(=O)c2cc(=O)[nH]c3ccc(S(=O)(=O)N4CCOCC4)cc23)c1,11.4,11.6%,i,i,-20.6,-6.8%
NC(=O)C1CCN(S(=O)(=O)c2ccccc2[N+](=O)[O-])CC1,12.7,-0.5%,i,i,-6.4,-1.1%
CCOC(=O)C1=NN(c2ccccc2)C2=NC(C)=C(C(=O)OC)C(c3ccc(C)cc3)N12 (stereo not given),-4.1,1.9%,14.6µM*,i,-4.5,0.0%
COc1ccc2c(c1)cc1c(=O)n(CC(=O)NC(C)CCc3ccccc3)nc(C)n12 (stereo not given),10.5,5.3%,?,i,-4.1,-25.1%

# Screens from PubChem BioAssay.
